Marburg entry inh: qHTS for inhibitors of binding or entry into cells for Marburg Virus. Potency, µM (top dose mostly 37.8 µM), actives largely listed as inhibitors. Marburg virus pseudotyped entry inhibition, cell reporter. hit rate 1.8% among 300,000. AID 540276, 2011; calls by dose curve; tested in HEK293 cells
Pf growth 48h: Primary qHTS for delayed death inhibitors of the malarial parasite plastid, 48 hour incubation; AID 504832, 2011; P. falciparum luciferase growth in erythrocytes, 48 h; hit rate 5.9% among 310,000; Potency, µM (highest dose often 28.7 µM), hits mostly inhibitors
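Luciferase-expressing parasites in RBCs, 2% Hct / 0.1% parasitemia final; RPMI 1640 + 0.5% Albumax; 37 C, 5% CO2, one generation; luminescence read-out, lower signal = inhibition.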
LASV entry inh: qHTS for Inhibitors of binding or entry into cells for Lassa Virus. Lassa virus pseudotype entry inhibition, cell reporter. hit rate 1.2% among 300,000. Potency, µM (doses to about 37.9 µM), actives largely listed as inhibitors; calls by dose curve; tested in HEK293 cells; also: nearly all actives have a fitted effect of over 50% in size
Cycloheximide cs: Cycloheximide Counterscreen for Small Molecule Inhibitors of Shiga Toxin; cell reporter, cycloheximide protein synthesis inhibition counterscreen; max response, %; hit rate 12% among 300,000; in the data active = max response mostly above about 13%, no sharp cut-off; inactive = mostly below about 14%; also: read at 38.3 µM for the half of the compounds with a filed dose
Shiga toxin inh: A qHTS for Small Molecule Inhibitors of Shiga Toxin | hit rate 9.2% among 290,000 | Vero cells, Shiga toxin protein synthesis inhibition reporter | inhibition, % at 38.7 µM | AID 2315, 2010; in the data active = inhibition mostly above about 28%, no sharp cut-off; inactive = mostly below about 43%
Pf growth 96h: Primary qHTS for delayed death inhibitors of the malarial parasite plastid, 96 hour incubation; P. falciparum luciferase reporter growth, 96 h; hit rate 6.9% among 320,000; Potency, µM (titrated, usually from 28.7 µM), most hits filed as inhibitors
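Infected RBCs, 2% Hct / 0.05% parasitemia final; luciferase-reporter P. falciparum; cpd 96 h, 37 C, 5% CO2; luciferase detection reagent; luminescence.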
Of the large screens only hits and unclear results are named; the others gave an inactive call. An excerpt weighted towards active compounds, which were near 19% of everything screened. Unless noted, calls follow the shape of the dose curve; as a rule, active = well fitted inhibition curve with a large enough effect; inconclusive = small, poorly fitted or top-dose-only effect, or another doubt; inactive = no such curve, though single readings can be large or run the other way.

O=C(Nc1ccccc1)N1CC=C(c2ccccc2)CC1	Cycloheximide cs 36, Shiga toxin inh 80 (no result: LASV entry inh, Pf growth 96h)
Cc1ccc(S(=O)(=O)NCCC2=CCCCC2)cc1C(N)=O	Pf growth 96h 10µM (no result: Marburg entry inh, LASV entry inh)
CCCCNC(=O)CS(=O)Cc1nc(-c2cccc(C)c2)oc1C (stereo not given)	Pf growth 96h 0.1µM (no result: Marburg entry inh, Pf growth 48h, LASV entry inh)
N#CCC(=O)N/N=C/c1cc([N+](=O)[O-])ccc1N1CCCC1	Pf growth 48h inconclusive, Shiga toxin inh 47, Pf growth 96h inconclusive (no result: LASV entry inh)
Cc1cc(C)n(-c2nc3ccccc3nc2N2CCN(S(=O)(=O)c3ccc4ccccc4c3)CC2)n1	Marburg entry inh inconclusive, LASV entry inh inconclusive, Pf growth 96h 5.2µM (no result: Pf growth 48h)
O=C(CSc1nc2ccccc2o1)N1c2ccccc2Sc2ccc(C(F)(F)F)cc21	Pf growth 48h 13µM, Pf growth 96h inconclusive
Nc1nc(CSC(=S)N2CCOCC2)nc(Nc2ccc(F)cc2)n1	none
Cc1ccc2oc(-c3ccc(C)c(NC(=O)/C=C/c4ccc(Cl)cc4)c3)nc2c1	Marburg entry inh inconclusive (no result: Pf growth 48h, Cycloheximide cs, Shiga toxin inh, Pf growth 96h)
COc1cc(C(=O)NCC2CCCO2)ccc1OCc1ccc(Cl)cc1Cl (stereo not given)	Pf growth 48h 12µM, LASV entry inh inconclusive, Pf growth 96h 12µM (no result: Cycloheximide cs, Shiga toxin inh)
COC(=O)c1cccc(-n2nnnc2SCC(=O)Nc2cc(C)on2)c1	none (no result: Pf growth 96h)
CCCc1nn2c(=O)cc(CSCC(=O)Nc3nnc(C(C)C)s3)nc2s1	Pf growth 96h 12µM (no result: Marburg entry inh, LASV entry inh)
O=C(CSc1ncnc2scc(-c3ccc(F)cc3)c12)c1ccc2c(c1)OCCO2	Marburg entry inh inconclusive, Cycloheximide cs 16
COc1ccc(/C=N/NC(=O)COc2ccccc2-c2ccccc2)cc1	Marburg entry inh inconclusive, Pf growth 48h inconclusive, LASV entry inh inconclusive, Pf growth 96h inconclusive
O=C(CCNC(=O)c1ccccc1)Oc1ccc([N+](=O)[O-])cc1	LASV entry inh inconclusive
CCN(C(=O)CSc1nc2cc(S(=O)(=O)N(CC)CC)ccc2n1CC)C1CCS(=O)(=O)C1 (stereo not given)	Pf growth 96h inconclusive (no result: Cycloheximide cs, Shiga toxin inh)
COc1ccc(NC(=S)NC2CCCCC2)c(OC)c1	Pf growth 96h inconclusive
O=[N+]([O-])c1ccc(/C=N/Nc2nc(N3CCCCCC3)nc(N3CCCCCC3)n2)o1	Marburg entry inh inconclusive, Pf growth 48h 5.22µM, LASV entry inh inconclusive, Pf growth 96h inconclusive
C/C(=N\NC(=O)c1ccncc1)c1cccs1	Cycloheximide cs 48, Shiga toxin inh 63, Pf growth 96h inconclusive (no result: Marburg entry inh, LASV entry inh)
CCC(NS(=O)(=O)c1ccc(OC)cc1)C(=O)NCCC1=CCCCC1 (stereo not given)	Pf growth 96h inconclusive (no result: Pf growth 48h)
COc1cc(C2CC(=O)Nc3c2c(C)nn3-c2nc(C)cc(C)n2)cc(OC)c1O (stereo not given)	none (no result: Pf growth 48h, Cycloheximide cs, Shiga toxin inh, Pf growth 96h)
O=C(CN(c1cccc(C(F)(F)F)c1)S(=O)(=O)c1ccccc1)N1CCOCC1	none
O=C(CSc1ncc(-c2ccc(F)cc2)[nH]1)N1CCCCC1	Cycloheximide cs 26, Shiga toxin inh 44
O=C(CN1CCCCC1)N1CCCc2ccccc21	none (no result: Pf growth 48h)
O=C(N/N=C/c1sc2ccccc2c1O)c1cccc2ccccc12	Marburg entry inh 14µM, Pf growth 48h inconclusive, LASV entry inh inconclusive, Cycloheximide cs 25
CN(CC(CC(=O)Nc1nncs1)c1ccccc1)S(=O)(=O)c1ccccc1 (stereo not given)	Pf growth 96h inconclusive (no result: Marburg entry inh, Pf growth 48h, LASV entry inh)
C#CCOCCOCCOCCNc1nc(N2CCOCC2)nc(N2CCN(C(=O)[C@H]([C@@H](C)CC)n3cc(CCCCN)nn3)CC2)n1	Pf growth 48h inconclusive, Pf growth 96h 8.3µM
COc1ccc(O)c(C(=O)CC(=O)c2ccccc2C)c1	Marburg entry inh inconclusive, Pf growth 48h inconclusive, LASV entry inh inconclusive, Cycloheximide cs 58.3, Shiga toxin inh 76.3
O=C(Nc1ccccn1)c1ccc(S(=O)(=O)c2ccc(Cl)cc2)cc1	Pf growth 48h inconclusive, LASV entry inh inconclusive
Cc1cccc(-c2nnc(NC(=O)c3ccco3)s2)c1	Cycloheximide cs 21
COc1cccc(C=NCCNC(=O)c2nonc2N)c1O	Pf growth 96h inconclusive
O=[N+]([O-])c1ccn(-c2nc(-c3ccccc3)cc(C(F)(F)F)n2)n1	Pf growth 48h inconclusive, Pf growth 96h inconclusive

Bioassay records deposited in PubChem by National Center for Advancing Translational Sciences (NCATS).
